According to PubChem BioAssay (NCATS):
Inconclusive results are not listed. Active and inactive are the calls of the source. Unless noted, the call rests on the fitted dose curve; in most records, active means well fitted curve in the direction sought with a large enough effect; inconclusive means small, poorly fitted or top-dose-only effect, or another doubt; inactive means no such curve, though single readings can be large; an effect the other way counts as inactive or inconclusive.

Assays:
[1] = AP1 Signaling Pathway (AID 357; active means well fitted curve in either direction with a large enough effect, not every such curve was filed as active;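 further: ME-180 reporter cells stimulated with EGF at its EC50 level; on the % scale 0 is the no-effect control and ±100 the full control effect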); details: ME-180 AP-1-bla reporter, EGF-induced, beta-lactamase ratio, 5 h; at 7.69 µM (top of the series) unless noted
Summary of the method: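 Beta-lactamase reporter under AP-1 response element, ME-180 background. Stimulus: EC50 EGF. Compound exposure 5 h, 37 °C. Detection: CCF4, 2.5 h RT, 460/530 nm. Values: AC50 from titration.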

[2] = target: Cytochrome P450 1A2 (Homo sapiens) (UniProt P05177); test: p450-cyp1a2 (AID 410; calls by dose curve; further: potency means the concentration at half of the fitted maximal effect;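 on activity change, negative = inhibition: -100% = full effect of reference inhibitor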)
Cytochrome P450 1A2 (Homo sapiens), sequence (P05177 whole entry, looked up): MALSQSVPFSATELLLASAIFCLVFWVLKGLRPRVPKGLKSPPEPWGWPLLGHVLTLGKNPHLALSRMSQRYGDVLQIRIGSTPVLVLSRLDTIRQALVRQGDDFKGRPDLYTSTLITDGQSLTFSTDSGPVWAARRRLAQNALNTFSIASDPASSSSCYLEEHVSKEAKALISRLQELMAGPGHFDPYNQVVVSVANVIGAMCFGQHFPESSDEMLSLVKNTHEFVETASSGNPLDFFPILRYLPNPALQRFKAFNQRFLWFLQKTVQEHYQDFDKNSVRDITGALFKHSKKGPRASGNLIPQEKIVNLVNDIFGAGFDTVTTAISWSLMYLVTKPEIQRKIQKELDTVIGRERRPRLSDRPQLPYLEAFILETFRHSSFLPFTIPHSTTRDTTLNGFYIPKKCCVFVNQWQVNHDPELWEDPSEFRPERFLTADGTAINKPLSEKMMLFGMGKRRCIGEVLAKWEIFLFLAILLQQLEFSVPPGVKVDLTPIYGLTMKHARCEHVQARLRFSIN
Summary of the method: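 20nM CYP1A2, 100uM Luciferin-ME (=Km), 100mM KPO4; cpd 10 min RT; +NADPH regen, 60 min RT; stop/detect 20 min; luminescence. Normalized to furafylline 57 uM = full inhibition.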

[3] = NFAT Signaling Pathway (AID 444; active means well fitted curve in either direction with a large enough effect, not every such curve was filed as active;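 further: carbachol stimulus at about its EC50 of 1 µM final; on the % scale 0 is the no-effect control and ±100 the full control effect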); details: Jurkat NFAT-bla M1, carbachol, beta-lactamase ratio, 5 h; at 7.69 µM (top of the series) unless noted
Summary of the method: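 Jurkat cells with NFAT-driven β-lactamase reporter and co-expressed M1 receptor, stimulated with carbachol (final 1 uM, ~EC50), compound titration, 5 h at 37 °C. CCF4 loaded 1 h at RT; 460/530 nm ratio gave %activity and AC50.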

[4] = Stat Signaling Pathway (AID 446; active means well fitted curve in either direction with a large enough effect, not every such curve was filed as active;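 further: ME-180 cervical cancer cells given 40 pM IL-6 alongside compound; SIE-controlled beta-lactamase reporter measured as 460/530 nm FRET emission ratio; on the % scale 0 is the no-effect control and ±100 the full control effect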); details: ME-180 (cervical carcinoma) SIE beta-lactamase reporter, IL-6 stimulated, 5 h; at 7.69 µM (top of the series) unless noted
Summary of the method: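 Compound effects on IL-6-induced STAT reporter activity were measured in ME-180 cells. After overnight culture, cells were co-treated with 40 pM IL-6 for 5 hrs before beta-lactamase substrate loading at room temperature.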

[5] = target: Glucocorticoid receptor (Homo sapiens) (UniProt P04150); test: GR-GFP Redistribution (AID 450;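 active means compounds whose dose series gives a full or clear partial fitted curve of increased nuclear translocation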; further: potency means the concentration at half of the fitted maximal effect); details: U2OS GR-GFP nuclear translocation, laser cytometry, 2 h
Glucocorticoid receptor (Homo sapiens), sequence (P04150 whole entry, looked up, the tested form may be a part): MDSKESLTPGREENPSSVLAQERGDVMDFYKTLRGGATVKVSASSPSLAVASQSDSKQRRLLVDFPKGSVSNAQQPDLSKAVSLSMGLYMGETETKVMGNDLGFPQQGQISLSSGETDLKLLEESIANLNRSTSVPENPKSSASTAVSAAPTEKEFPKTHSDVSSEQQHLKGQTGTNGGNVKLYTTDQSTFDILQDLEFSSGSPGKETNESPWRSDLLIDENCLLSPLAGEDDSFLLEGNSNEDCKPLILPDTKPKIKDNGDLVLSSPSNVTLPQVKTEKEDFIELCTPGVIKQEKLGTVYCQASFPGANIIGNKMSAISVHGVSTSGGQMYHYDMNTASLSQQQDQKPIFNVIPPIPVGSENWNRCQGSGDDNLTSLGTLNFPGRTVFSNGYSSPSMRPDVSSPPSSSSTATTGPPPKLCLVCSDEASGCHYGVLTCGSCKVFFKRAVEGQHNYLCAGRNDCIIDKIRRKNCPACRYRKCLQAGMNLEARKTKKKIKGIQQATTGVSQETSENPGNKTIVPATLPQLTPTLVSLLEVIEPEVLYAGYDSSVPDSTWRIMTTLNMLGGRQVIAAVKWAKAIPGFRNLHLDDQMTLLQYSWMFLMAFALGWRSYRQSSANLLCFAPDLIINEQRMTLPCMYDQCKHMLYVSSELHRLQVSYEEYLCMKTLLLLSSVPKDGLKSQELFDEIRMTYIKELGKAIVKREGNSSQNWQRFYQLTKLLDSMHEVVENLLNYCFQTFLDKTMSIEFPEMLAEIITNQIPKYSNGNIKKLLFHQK

[6] = target: Glucocorticoid receptor (Homo sapiens) (UniProt P04150); test: GR-EFC Redistribution (AID 451; calls by dose curve; further: potency means the concentration at half of the fitted maximal effect); details: CHO-K1 GR-EFC translocation, beta-gal luminescence, 2 h
Summary of the method: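 CHO-K1 cells expressing nuclear EA and GR-ED fragments of b-gal; compounds titrated up to 46 uM final, 2 h at 37 C. GR nuclear translocation read as complemented b-gal luminescence after 1 h RT detection.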

[7] = target: Mitogen-activated protein kinase 10 (Mus musculus) (UniProt Q61831); test: JNK3 AlphaScreen Assay (AID 530; active means well fitted curve in either direction with a large enough effect, not every such curve was filed as active;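 further: kinase came from lysate of stimulated human HepG2 cells; signal reports phosphorylation of biotinylated GST-cJun 1-79 at Ser73 with 10 µM ATP; on the % scale 0 is the no-effect control and ±100 the full control effect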)
Summary of the method: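 HepG2 lysate (IL-1b/TNFa pre-activated) + biotin-GST-cJun 1-79 + anti-pSer73 cJun; cpd titration, 15 min RT; ATP 10 uM start; Tris pH 7.6, MgCl2, DTT, vanadate; beads in EDTA buffer; AlphaScreen.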

[8] = target: 3',5'-cyclic-AMP phosphodiesterase 4B (Homo sapiens) (UniProt Q07343); test: qHTS Assay for Inhibitors of PDE-IV (AID 607; active means well fitted activation curve with a large enough effect in the main read-out, with a control signal flat, not every such curve was filed as active; further: % of control where 0% means no effect)
3',5'-cyclic-AMP phosphodiesterase 4B (Homo sapiens), sequence (Q07343 whole entry, looked up): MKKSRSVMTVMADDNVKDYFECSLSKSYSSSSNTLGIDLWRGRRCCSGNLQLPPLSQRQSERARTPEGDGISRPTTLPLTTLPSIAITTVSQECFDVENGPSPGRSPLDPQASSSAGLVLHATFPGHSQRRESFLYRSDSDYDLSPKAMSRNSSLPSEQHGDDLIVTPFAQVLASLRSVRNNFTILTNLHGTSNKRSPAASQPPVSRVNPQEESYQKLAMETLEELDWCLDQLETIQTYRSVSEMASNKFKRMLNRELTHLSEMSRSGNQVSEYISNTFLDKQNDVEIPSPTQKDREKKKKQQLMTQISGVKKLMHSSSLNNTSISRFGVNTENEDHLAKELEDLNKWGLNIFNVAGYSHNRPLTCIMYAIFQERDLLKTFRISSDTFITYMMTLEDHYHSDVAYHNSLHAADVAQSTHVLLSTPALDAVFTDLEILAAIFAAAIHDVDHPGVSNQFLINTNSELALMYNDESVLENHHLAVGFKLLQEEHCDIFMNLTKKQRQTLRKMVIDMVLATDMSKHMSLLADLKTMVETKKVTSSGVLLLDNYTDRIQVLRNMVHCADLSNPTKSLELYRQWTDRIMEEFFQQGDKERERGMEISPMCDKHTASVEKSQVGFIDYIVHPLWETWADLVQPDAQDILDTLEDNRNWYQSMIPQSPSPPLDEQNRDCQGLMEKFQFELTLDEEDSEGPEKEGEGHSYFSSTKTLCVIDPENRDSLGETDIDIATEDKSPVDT
Summary of the method: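 ACTOne HEK293 cells carry a modified cAMP-gated CNG channel and express endogenous PDE4; plated 1000 cells/well, compounds up to 22.9 uM final. Membrane-potential dye fluorescence (ex 535/em 590) was read; parental cells received 10 uM forskolin + 100 uM RO 20-1724.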

[9] = target: Guanine nucleotide-binding protein G(i) subunit alpha-1 (Homo sapiens) (UniProt P63096); test: qHTS Assay for Inhibitors of RGS12 GoLoco Motif Activity (Green Fluorophore) (AID 879);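 further: 0% = labeled peptide with Gαi1 and full inhibition = labeled peptide alone without protein; negative values mean loss of peptide binding seen as reduced polarization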
Guanine nucleotide-binding protein G(i) subunit alpha-1 (Homo sapiens), sequence (P63096 whole entry, looked up): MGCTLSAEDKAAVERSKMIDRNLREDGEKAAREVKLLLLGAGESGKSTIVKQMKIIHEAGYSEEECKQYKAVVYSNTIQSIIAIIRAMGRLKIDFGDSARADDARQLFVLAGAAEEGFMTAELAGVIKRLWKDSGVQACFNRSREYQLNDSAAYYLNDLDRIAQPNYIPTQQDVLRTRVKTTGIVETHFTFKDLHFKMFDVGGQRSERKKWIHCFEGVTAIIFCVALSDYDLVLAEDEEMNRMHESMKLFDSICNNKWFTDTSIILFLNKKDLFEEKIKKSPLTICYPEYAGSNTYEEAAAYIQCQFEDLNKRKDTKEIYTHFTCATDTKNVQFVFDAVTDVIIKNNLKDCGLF
Summary of the method: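 A drop in FITC polarization marked displacement of the FITC-tagged RGS12 GoLoco peptide (10 nM) from Gαi1 (50 nM). Compounds were incubated 10 min at room temperature in Tris pH 7.5 buffer containing 150 mM NaCl, 0.1 mM GDP and 0.05% NP40; unlabeled peptide titration served as control.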

[10] = qHTS Assay for Identification of Small Molecule Agonists for Thrombopoietin (TPO) Signaling Pathway (AID 917); further: on the % scale 0 is the no-effect control and ±100 the full control effect
Summary of the method: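 Human TPO receptor–transfected Ba/F3 cells (murine, IL-3-dependent) in IL-3-deficient medium; compounds plus TPO at EC50, 26 pM final; 24 hrs, 37 C; GpIIb-luciferase luminescence after 10 min RT detection.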

[11] = target: Muscarinic acetylcholine receptor M1 (Rattus norvegicus) (UniProt P08482); test: qHTS Assay for Antagonists of Acetylcholine Muscarinic M1 Receptor: Measurement of IP-One Response (AID 944); further: nearly all actives have a fitted effect of over 75% in size
Muscarinic acetylcholine receptor M1 (Rattus norvegicus), sequence (P08482 whole entry, looked up): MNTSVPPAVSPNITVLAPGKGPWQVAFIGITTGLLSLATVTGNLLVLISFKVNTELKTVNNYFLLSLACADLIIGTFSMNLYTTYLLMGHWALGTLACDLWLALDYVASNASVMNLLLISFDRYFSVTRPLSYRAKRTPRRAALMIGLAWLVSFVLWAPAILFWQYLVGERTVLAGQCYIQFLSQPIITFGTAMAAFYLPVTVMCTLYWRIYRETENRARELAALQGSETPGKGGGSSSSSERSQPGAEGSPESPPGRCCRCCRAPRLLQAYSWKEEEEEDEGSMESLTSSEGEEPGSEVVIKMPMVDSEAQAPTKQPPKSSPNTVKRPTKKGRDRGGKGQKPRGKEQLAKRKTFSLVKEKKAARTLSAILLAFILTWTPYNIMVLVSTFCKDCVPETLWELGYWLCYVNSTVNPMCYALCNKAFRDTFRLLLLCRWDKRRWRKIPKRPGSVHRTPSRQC
Summary of the method: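 Read-out: HTRF competition between d2-IP1 and Eu-cryptate anti-IP1 antibody, emission 620 and 665 nm. Stimulus was carbachol, EC80 (200 nM), for 30 min in M1-CHO cells (rat receptor), after 10 min compound pre-treatment.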

[12] = target: Pyruvate kinase (Leishmania mexicana) (UniProt Q27686); test: qHTS Validation Assay for Inhibitors of Leishmania Mexicana Pyruvate Kinase (AID 945);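 further: 0% = DMSO only neutral control wells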
Pyruvate kinase (Leishmania mexicana), sequence (Q27686 2-499 E452W): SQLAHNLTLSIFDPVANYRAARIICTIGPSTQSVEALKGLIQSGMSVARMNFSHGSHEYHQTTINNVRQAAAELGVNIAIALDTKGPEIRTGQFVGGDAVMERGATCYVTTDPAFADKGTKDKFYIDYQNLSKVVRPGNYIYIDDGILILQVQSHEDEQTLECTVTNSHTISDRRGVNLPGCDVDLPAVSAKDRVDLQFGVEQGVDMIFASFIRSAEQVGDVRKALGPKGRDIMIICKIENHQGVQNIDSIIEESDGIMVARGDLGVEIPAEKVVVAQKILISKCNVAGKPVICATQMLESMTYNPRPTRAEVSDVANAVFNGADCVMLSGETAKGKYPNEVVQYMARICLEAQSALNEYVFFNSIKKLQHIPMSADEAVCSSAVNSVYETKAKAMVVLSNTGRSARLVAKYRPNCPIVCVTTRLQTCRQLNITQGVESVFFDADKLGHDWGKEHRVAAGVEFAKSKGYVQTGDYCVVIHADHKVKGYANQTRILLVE
Summary of the method: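 Luminescent ATP detection (PKLight) after a 1 h room-temperature reaction of 0.2 nM LmPYK E451W mutant with 0.5 mM PEP and 0.1 mM ADP at pH 7.2. Activity is normalized to DMSO-only control wells.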

[13] = target: Pyruvate kinase PKM (Homo sapiens) (UniProt P14618); test: qHTS Assay for Activators of Human Muscle Pyruvate Kinase (AID 954; active means well fitted curve in the direction sought with a large enough effect, not every such curve was filed as active;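 further: 0% = uninhibited enzyme and -100% = no enzyme or full thiadiazolimine inhibition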)
Pyruvate kinase PKM (Homo sapiens), sequence (P14618 whole entry, looked up): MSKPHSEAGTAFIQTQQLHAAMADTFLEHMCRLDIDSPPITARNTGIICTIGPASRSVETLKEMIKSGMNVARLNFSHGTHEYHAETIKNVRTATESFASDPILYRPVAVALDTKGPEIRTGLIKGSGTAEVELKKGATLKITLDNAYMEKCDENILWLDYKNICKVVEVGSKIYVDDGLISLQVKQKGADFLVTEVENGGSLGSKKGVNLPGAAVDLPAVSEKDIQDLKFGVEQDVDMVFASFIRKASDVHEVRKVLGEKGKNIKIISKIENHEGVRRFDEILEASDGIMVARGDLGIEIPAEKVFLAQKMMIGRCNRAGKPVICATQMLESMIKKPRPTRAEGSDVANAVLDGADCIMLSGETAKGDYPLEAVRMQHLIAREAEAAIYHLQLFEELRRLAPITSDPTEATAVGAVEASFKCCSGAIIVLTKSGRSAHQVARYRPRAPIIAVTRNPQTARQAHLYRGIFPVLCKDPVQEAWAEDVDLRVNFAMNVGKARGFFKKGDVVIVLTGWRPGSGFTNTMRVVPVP
Summary of the method: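 A coupled luminescent readout tracked ATP made from ADP by purified PKM2. Final conditions included 0.1 nM enzyme, PEP and ADP at 0.5 and 0.1 mM, pH 7.2 imidazole buffer with BSA, and a one-hour room-temperature reaction.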

[14] = target: Alpha-galactosidase A (Homo sapiens) (UniProt P06280); test: Counterscreen for Glucocerebrosidase Inhibitors: qHTS Assay for Human alpha-Galactosidase at pH 4.5 (AID 992); further: 0% is about no effect
Alpha-galactosidase A (Homo sapiens), sequence (P06280 whole entry, looked up): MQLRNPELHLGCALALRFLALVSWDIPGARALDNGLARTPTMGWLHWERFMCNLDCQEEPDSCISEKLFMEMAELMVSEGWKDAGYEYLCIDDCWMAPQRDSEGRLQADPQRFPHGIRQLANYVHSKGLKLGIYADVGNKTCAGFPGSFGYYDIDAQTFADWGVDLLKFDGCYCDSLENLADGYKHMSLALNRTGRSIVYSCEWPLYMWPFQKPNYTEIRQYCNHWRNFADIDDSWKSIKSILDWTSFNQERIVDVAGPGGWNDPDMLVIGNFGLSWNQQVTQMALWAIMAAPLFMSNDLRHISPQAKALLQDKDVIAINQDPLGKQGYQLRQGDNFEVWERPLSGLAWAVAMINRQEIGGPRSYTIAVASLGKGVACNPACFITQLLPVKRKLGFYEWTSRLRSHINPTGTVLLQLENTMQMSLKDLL
Summary of the method: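 Citrate buffer pH 4.5, Tween-20 0.005%. Enzyme 2 nM, substrate 80 uM, 20 min RT. Stop pH 10. Fluorescence Ex 365/Em 440. AC50 by Hill fit.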

[15] = target: alpha-glucosidase (Oryza sativa, rice) (UniProt Q653V4); test: Counterscreen for Glucocerebrosidase Inhibitors: qHTS Assay for Rice alpha-Glucosidase at pH 5.0 (AID 997); further: potency means the concentration at half of the fitted maximal effect;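 on activity change, negative = inhibition: 0% = full activity with enzyme and -100% = basal without enzyme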
Summary of the method: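 Endpoint fluorogenic assay at pH 5.0: compounds (0.7 nM to 77 uM) titrated against 4 nM rice enzyme and 400 uM 4-MU-alpha-glucoside for 20 min at room temperature; NaOH/glycine stop, read ex 365/em 440 nm, Hill-fitted AC50.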

[16] = target: Cytochrome P450 3A4 (Homo sapiens) (UniProt P08684); test: qHTS Assay for Activators of Cytochrome P450 3A4 (AID 885); further: nearly all actives have a fitted effect of over 65% in size
Cytochrome P450 3A4 (Homo sapiens), sequence (P08684 whole entry, looked up): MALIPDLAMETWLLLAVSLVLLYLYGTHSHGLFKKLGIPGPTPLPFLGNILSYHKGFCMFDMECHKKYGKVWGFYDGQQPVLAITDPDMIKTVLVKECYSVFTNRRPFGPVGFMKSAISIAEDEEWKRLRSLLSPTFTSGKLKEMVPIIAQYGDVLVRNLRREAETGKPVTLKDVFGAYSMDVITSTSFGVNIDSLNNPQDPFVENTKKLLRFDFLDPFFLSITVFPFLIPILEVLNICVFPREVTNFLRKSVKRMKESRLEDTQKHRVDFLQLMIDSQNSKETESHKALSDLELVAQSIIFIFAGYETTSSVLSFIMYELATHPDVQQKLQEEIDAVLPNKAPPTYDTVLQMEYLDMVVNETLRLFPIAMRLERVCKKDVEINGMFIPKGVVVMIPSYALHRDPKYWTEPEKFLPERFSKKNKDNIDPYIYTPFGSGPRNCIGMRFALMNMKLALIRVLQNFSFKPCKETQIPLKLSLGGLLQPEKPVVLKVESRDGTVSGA
Summary of the method: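 CYP3A4 activity: Luciferin-PPXE O-dealkylation, 25uM substrate, 200mM KPO4, RT throughout. Read-out is luciferase luminescence; higher values reflect activation.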

[17] = target: Muscarinic acetylcholine receptor M1 (Rattus norvegicus) (UniProt P08482); test: qHTS Assay for Antagonists of Acetylcholine Muscarinic M1 Receptor: Kinetic Measurement of Intracellular Calcium Response (AID 943);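 further: Fluo-4 calcium signal as peak divided by basal fluorescence over 4 min; nearly all actives have a fitted effect of over 75% in size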
Summary of the method: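 Read-out: peak over basal Fluo-4 fluorescence, kinetic at 1 Hz for 4 min after EC80 carbachol (100 nM final). Rat M1-CHO cells, dye loaded 1 h at 37C, compound added 10 min before agonist.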

[18] = target: Cytochrome P450 2C19 (Homo sapiens) (UniProt P33261); test: qHTS Assay for Inhibitors and Substrates of Cytochrome P450 2C19 (AID 899); further: on the % scale 0 is the no-effect control and ±100 the full control effect; nearly all actives have a fitted effect of over 60% in size
Summary of the method: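 Signal comes from luciferase acting on luciferin released by CYP2C19-mediated hydroxylation of Luciferin-H EGE, 10uM (KM). Assay mix: 5nM enzyme, 50mM KPO4; 60 min at 37C with NADPH regeneration. Data normalized against 57uM ketoconazole.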

Nc1ncnc2c1ncn2[C@@H]1CCCO1
inactive: activity change, negative = inhibition [1] 2.44% [at 38 µM] | Potency [2] | activity change, negative = inhibition [3] -4.45% [at 38 µM] | activity, negative = inhibition [4] -7.91% [at 38 µM] | Potency [5] > 46 µM | Potency [6] > 46 µM | Potency [7] | Potency [8] | outcome [9] | outcome [10] | Potency [11] | outcome [12] | outcome [13] | outcome [14] | Potency [15]

O=[N+]([O-])c1ccc(CSc2ncnc3c2ncn3[C@@H]2O[C@@H](CO)[C@@H](O)[C@H]2O)cc1
inactive: activity change, negative = inhibition [1] -12.2% [at 38 µM] | Potency [2] | activity change, negative = inhibition [3] 11% [at 38 µM] | activity, negative = inhibition [4] 29.7% [at 38 µM] | Potency [5] > 46 µM | Potency [6] > 46 µM | Potency [7] | Potency [8] | outcome [9] | outcome [10] | Potency [11] | outcome [12] | outcome [13] | outcome [14] | Potency [15]

C[C@@H](Cc1ccccc1)Nc1ncnc2c1ncn2[C@@H]1O[C@@H](CO)[C@H](O)[C@@H]1O
inactive: activity change, negative = inhibition [1] -12.1% [at 38 µM] | Potency [2] | activity change, negative = inhibition [3] -0.283% [at 38 µM] | activity, negative = inhibition [4] -0.703% [at 38 µM] | Potency [5] > 46 µM | Potency [6] > 46 µM | Potency [7] | Potency [8] | outcome [9] | Potency [16] | outcome [10] | Potency [11] | outcome [12] | outcome [13] | outcome [14] | Potency [15]

O=C(O)CCCC[C@H]1CCSS1
inactive: activity change, negative = inhibition [1] -4.68% [at 38 µM] | Potency [2] | activity change, negative = inhibition [3] -1.58% [at 38 µM] | activity, negative = inhibition [4] -7.28% [at 38 µM] | Potency [5] > 46 µM | Potency [6] > 46 µM | Potency [7] | Potency [8] | outcome [9] | outcome [10] | outcome [12] | outcome [13] | outcome [14] | Potency [15]

O=C1O/C(=C\Br)CC[C@@H]1c1cccc2ccccc12
inactive: activity change, negative = inhibition [1] -0.931% [at 38 µM] | Potency [2] | activity change, negative = inhibition [3] -0.824% [at 38 µM] | activity, negative = inhibition [4] 4.17% [at 38 µM] | Potency [5] > 46 µM | Potency [6] > 46 µM | Potency [7] | Potency [8] | outcome [9] | Potency [16] | Potency [17] | Potency [11] | outcome [12] | outcome [14] | Potency [15]

CC(C)[C@@H]1NC(=O)[C@H](CCCCN)NC(=O)[C@H](Cc2c[nH]c3ccccc23)NC(=O)[C@H](Cc2ccc(O)cc2)NC(=O)[C@H](C)N(C)C(=O)[C@H](Cc2ccccc2)NC1=O
inactive: activity change, negative = inhibition [1] 15.3% [at 38 µM] | Potency [2] | activity change, negative = inhibition [3] -3.97% [at 38 µM] | activity, negative = inhibition [4] -2.13% [at 38 µM] | Potency [5] > 46 µM | Potency [6] > 46 µM | Potency [7] | Potency [8] | outcome [9] | Potency [16] | outcome [10] | outcome [13] | outcome [14] | Potency [15]

Cc1ccc(S(=O)(=O)NCc2cccc([N+](=O)[O-])c2)cc1
inactive: activity change, negative = inhibition [1] -2.52% | activity change, negative = inhibition [3] 6.53% | activity, negative = inhibition [4] 2.25% | Potency [5] > 46 µM | Potency [6] > 9.22 µM | Potency [7] | Potency [8]
active: Potency [2] 3.98 µM

N[C@H](CCCC(=O)O)C(=O)O
inactive: activity change, negative = inhibition [1] 3.41% [at 38 µM] | Potency [2] | activity change, negative = inhibition [3] 7.48% [at 38 µM] | activity, negative = inhibition [4] -3.61% [at 38 µM] | Potency [5] > 46 µM | Potency [6] > 46 µM | Potency [7] | Potency [8] | outcome [9] | Potency [18] | outcome [10] | Potency [17] | Potency [11] | outcome [12] | outcome [13] | outcome [14] | Potency [15]

N[C@H](CCC(=O)NCS(=O)(=O)O)C(=O)O
inactive: activity change, negative = inhibition [1] 3.52% [at 38 µM] | Potency [2] | activity change, negative = inhibition [3] 4.56% [at 38 µM] | activity, negative = inhibition [4] -7.51% [at 38 µM] | Potency [5] > 46 µM | Potency [6] > 46 µM | Potency [7] | Potency [8] | outcome [9] | outcome [10] | Potency [17] | Potency [11] | outcome [12] | outcome [13] | outcome [14] | Potency [15]

Nc1ncnc2c1nc(Sc1ccc(Cl)cc1)n2[C@@H]1O[C@H]2COP(=O)(O)O[C@@H]2[C@H]1O
inactive: activity change, negative = inhibition [1] 6.42% [at 38 µM] | Potency [2] | activity change, negative = inhibition [3] -0.761% [at 38 µM] | activity, negative = inhibition [4] 5.32% [at 38 µM] | Potency [5] > 46 µM | Potency [6] > 46 µM | Potency [7] | Potency [8] | outcome [9] | outcome [10] | Potency [17] | Potency [11] | outcome [12] | outcome [13] | outcome [14] | Potency [15]

OC[C@@H]1NC[C@@H](O)[C@H]1O
active: Potency [15] 12.6 µM
inactive: activity change, negative = inhibition [1] 0.107% [at 38 µM] | Potency [2] | activity change, negative = inhibition [3] 8.18% [at 38 µM] | activity, negative = inhibition [4] -5.61% [at 38 µM] | Potency [5] > 46 µM | Potency [6] > 46 µM | Potency [7] | Potency [8] | outcome [9] | outcome [10] | outcome [12] | outcome [13]
